# Experimental data taken from the supplement of paper PMC9492666.
# Counter-ions that a name gives are not always drawn.
# Columns and labels:
# HCC1937 = assay: relative cell viability, compound + RSL3, vs DMSO (fraction of DMSO control); higher = less growth inhibition; settings: 72 h
# MDA-MB-231 = assay: as above; settings: 72 h
# 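Also: breast cancer cell viability read out with the CCK-8 kit after co-treatment of each compound with the ferroptosis inducer RSL3.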
SMILES,relative cell viability (HCC1937),relative cell viability (MDA-MB-231)
COc1ccc(C2(CNC(=O)c3ccc(NC(=O)c4ccco4)cc3)CCOCC2)cc1 + COC(=O)c1ccc([C@H]2c3[nH]c4ccccc4c3C[C@H](C(=O)OC)N2C(=O)CCl)cc1 [RSL3],0.441,0.49
COc1cc(O)c2c(c1)O[C@H](c1ccc(O)cc1)CC2=O [Sakuranetin] + COC(=O)c1ccc([C@H]2c3[nH]c4ccccc4c3C[C@H](C(=O)OC)N2C(=O)CCl)cc1 [RSL3],0.362,0.645
COc1ccc(N(C(=O)Nc2c(C)cccc2C)c2cc(Nc3ccc(N4CCN(C)CC4)cc3)ncn2)c(OC)c1 + COC(=O)c1ccc([C@H]2c3[nH]c4ccccc4c3C[C@H](C(=O)OC)N2C(=O)CCl)cc1 [RSL3],0.624,0.576
O=c1c(O[C@@H]2O[C@H](CO)[C@@H](O)[C@H](O)[C@H]2O)c(-c2ccc(O)cc2)oc2cc(O)cc(O)c12 [Astragalin] + COC(=O)c1ccc([C@H]2c3[nH]c4ccccc4c3C[C@H](C(=O)OC)N2C(=O)CCl)cc1 [RSL3],0.586,0.645
Cn1nc(C(=O)N(Cc2ccccc2)Cc2ccc(C(=O)O)cc2)c2c1-c1cc(Cl)ccc1OC2 [Nidufexor] + COC(=O)c1ccc([C@H]2c3[nH]c4ccccc4c3C[C@H](C(=O)OC)N2C(=O)CCl)cc1 [RSL3],0.488,0.673
CCOc1cc(CC(=O)N[C@@H](CC(C)C)c2ccccc2N2CCCCC2)ccc1C(=O)O [Repaglinide] + COC(=O)c1ccc([C@H]2c3[nH]c4ccccc4c3C[C@H](C(=O)OC)N2C(=O)CCl)cc1 [RSL3],0.598,0.656
CCN(CC)c1ccc(C=NNC(=O)c2ccncc2)c(O)c1 + COC(=O)c1ccc([C@H]2c3[nH]c4ccccc4c3C[C@H](C(=O)OC)N2C(=O)CCl)cc1 [RSL3],0.265,0.611
CC(C)(Oc1ccc(C(=O)c2ccc(Cl)cc2)cc1)C(=O)O [Choline Fenofibrate] + COC(=O)c1ccc([C@H]2c3[nH]c4ccccc4c3C[C@H](C(=O)OC)N2C(=O)CCl)cc1 [RSL3],0.469,0.692
CC(C)c1c(C(=O)Nc2ccccc2)c(-c2ccccc2)c(-c2ccc(F)cc2)n1CC[C@@H](O)C[C@@H](O)CC(=O)O [Atorvastatin Calcium] + COC(=O)c1ccc([C@H]2c3[nH]c4ccccc4c3C[C@H](C(=O)OC)N2C(=O)CCl)cc1 [RSL3],0.571,0.385
CC(=O)N1CCN(c2ccc(OCC3COC(Cn4ccnc4)(c4ccc(Cl)cc4Cl)O3)cc2)CC1 (stereo not given) [Ketoconazole] + COC(=O)c1ccc([C@H]2c3[nH]c4ccccc4c3C[C@H](C(=O)OC)N2C(=O)CCl)cc1 [RSL3],0.63,0.488
CN1c2ccccc2C(=O)Nc2cnc(Nc3ccc(N4CCC(O)CC4)cc3)nc21 + COC(=O)c1ccc([C@H]2c3[nH]c4ccccc4c3C[C@H](C(=O)OC)N2C(=O)CCl)cc1 [RSL3],0.206,0.375
CN(C)C(=N)NC(=N)N [Metformin hydrochloride] + COC(=O)c1ccc([C@H]2c3[nH]c4ccccc4c3C[C@H](C(=O)OC)N2C(=O)CCl)cc1 [RSL3],0.855,0.605
CC(C)(Oc1ccc(C2CC2(Cl)Cl)cc1)C(=O)O (stereo not given) [Ciprofibrate] + COC(=O)c1ccc([C@H]2c3[nH]c4ccccc4c3C[C@H](C(=O)OC)N2C(=O)CCl)cc1 [RSL3],0.787,0.706
CN(CCOc1ccc(CC2SC(=O)NC2=O)cc1)c1ccccn1 (stereo not given) [Rosiglitazone maleate] + COC(=O)c1ccc([C@H]2c3[nH]c4ccccc4c3C[C@H](C(=O)OC)N2C(=O)CCl)cc1 [RSL3],0.758,0.516
NC(=O)c1cccc(-c2cccc(OC(=O)NC3CCCCC3)c2)c1 + COC(=O)c1ccc([C@H]2c3[nH]c4ccccc4c3C[C@H](C(=O)OC)N2C(=O)CCl)cc1 [RSL3],0.407,0.707
CC[C@H](C)C(=O)O[C@H]1C[C@@H](C)C=C2C=C[C@H](C)[C@H](CC[C@@H]3C[C@@H](O)CC(=O)O3)[C@H]21 [Lovastatin] + COC(=O)c1ccc([C@H]2c3[nH]c4ccccc4c3C[C@H](C(=O)OC)N2C(=O)CCl)cc1 [RSL3],0.867,0.491
CN1CCN(C(=O)C2C(C(=O)O)[C@H]3CC[C@@H]2O3)CC1 (stereo not given in full) + COC(=O)c1ccc([C@H]2c3[nH]c4ccccc4c3C[C@H](C(=O)OC)N2C(=O)CCl)cc1 [RSL3],0.313,0.367
CN1CC(O)C2=C/C(=N/NC(N)=O)C(=O)C=C21 (stereo not given) [Carbazochrome] + COC(=O)c1ccc([C@H]2c3[nH]c4ccccc4c3C[C@H](C(=O)OC)N2C(=O)CCl)cc1 [RSL3],0.451,0.551
NC(=O)c1ncn([C@@H]2O[C@H](CO)[C@@H](O)[C@H]2O)c1N [AICAR (Acadesine)] + COC(=O)c1ccc([C@H]2c3[nH]c4ccccc4c3C[C@H](C(=O)OC)N2C(=O)CCl)cc1 [RSL3],0.646,0.584
O=S(=O)(c1ccccc1)N(CC(F)(F)F)c1ccc(C(O)(C(F)(F)F)C(F)(F)F)cc1 + COC(=O)c1ccc([C@H]2c3[nH]c4ccccc4c3C[C@H](C(=O)OC)N2C(=O)CCl)cc1 [RSL3],0.36,0.638
